In PMC6689086:

Tests used:
[1] = target: ATP-dependent molecular chaperone HSC82 (UniProt P15108); experiment: mass-spectrometry hit list; affinity purification or IP with mass spectrometry
Heat shock protein SSA1 = Heat shock protein SSA1 (UniProt P10591); experiment: as above
Sequence of Heat shock protein SSA1 (P10591 whole entry): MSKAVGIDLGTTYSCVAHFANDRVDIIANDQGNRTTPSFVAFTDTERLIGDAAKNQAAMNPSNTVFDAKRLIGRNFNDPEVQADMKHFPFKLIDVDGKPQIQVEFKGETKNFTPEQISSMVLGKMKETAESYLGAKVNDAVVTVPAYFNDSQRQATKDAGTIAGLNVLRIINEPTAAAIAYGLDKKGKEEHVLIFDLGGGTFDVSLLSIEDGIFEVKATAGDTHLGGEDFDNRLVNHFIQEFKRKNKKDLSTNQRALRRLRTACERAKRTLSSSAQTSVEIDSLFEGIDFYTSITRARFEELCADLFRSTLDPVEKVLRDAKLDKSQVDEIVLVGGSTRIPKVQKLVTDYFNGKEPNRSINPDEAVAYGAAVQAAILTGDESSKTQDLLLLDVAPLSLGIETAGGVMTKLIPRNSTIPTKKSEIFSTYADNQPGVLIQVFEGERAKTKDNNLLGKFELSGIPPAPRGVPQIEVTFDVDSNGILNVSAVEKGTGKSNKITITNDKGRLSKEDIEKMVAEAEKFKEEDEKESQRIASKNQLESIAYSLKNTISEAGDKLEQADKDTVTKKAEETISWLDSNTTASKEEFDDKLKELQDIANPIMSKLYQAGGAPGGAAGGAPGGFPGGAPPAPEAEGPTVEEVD

Sequence of ATP-dependent molecular chaperone HSC82 (P15108 whole entry): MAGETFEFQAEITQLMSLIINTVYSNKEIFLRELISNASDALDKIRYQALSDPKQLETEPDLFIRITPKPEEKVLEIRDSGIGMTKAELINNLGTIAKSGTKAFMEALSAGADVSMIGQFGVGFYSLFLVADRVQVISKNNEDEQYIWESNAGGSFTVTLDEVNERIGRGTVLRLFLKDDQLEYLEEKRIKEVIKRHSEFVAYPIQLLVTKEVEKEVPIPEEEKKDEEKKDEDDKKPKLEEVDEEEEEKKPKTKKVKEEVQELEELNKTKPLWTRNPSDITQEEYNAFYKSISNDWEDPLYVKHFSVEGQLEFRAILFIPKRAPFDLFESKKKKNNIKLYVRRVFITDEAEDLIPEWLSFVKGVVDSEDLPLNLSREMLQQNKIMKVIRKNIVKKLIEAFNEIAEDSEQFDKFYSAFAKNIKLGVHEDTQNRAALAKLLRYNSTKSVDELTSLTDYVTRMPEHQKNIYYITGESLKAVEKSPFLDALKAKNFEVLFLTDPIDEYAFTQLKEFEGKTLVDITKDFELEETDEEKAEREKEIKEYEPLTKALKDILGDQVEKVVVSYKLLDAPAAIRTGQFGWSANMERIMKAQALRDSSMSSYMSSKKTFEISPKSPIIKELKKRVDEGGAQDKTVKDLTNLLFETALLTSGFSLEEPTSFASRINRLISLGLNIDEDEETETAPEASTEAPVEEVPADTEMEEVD
Sequence of Heat shock protein SSA1, P10591 (P10591 whole entry): as the sequence (P10591 whole entry) above

| Substance | listed as a hit [1] | listed as a hit (Heat shock protein SSA1) |
| --- | --- | --- |
| Heat shock protein SSA1, P10591 | yes |  |
| ATP-dependent molecular chaperone HSP82, P02829 |  | yes |
